Source: the supplement of paper PMC12494721
Structures can show the parent of a compound that is named as a salt.

test system: Escherichia coli IAI1; test: fold change of Cadaverine concentration vs plate DMSO controls (fold change (ratio)); higher = more amine produced, active = hit call of the paper (significant change in both replicates, either direction); conditions: incubation time: 27 h, anaerobic, 37 °C;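 for the amine columns active = adjusted P below 0.05 in both replicates with a change the same way and a mean fold change under 0.8 or over 1.25; inactive = the rest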
Method in brief: (§1)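 Anaerobic mGAM cultures of four gut bacterial strains were grown at 37 °C for 27 h in 80 µL wells, starting at OD 0.1 before 1:1 dilution. Compounds were at 20 µM final (sweeteners 50 µM). Whole cultures were extracted with cold acetonitrile/methanol containing 0.1% formic acid and centrifuged. Amines were quantified by LC–triple-quadrupole MS (dynamic MRM) against external calibration curves and drift-corrected within batch. Each value is the fold change versus plate DMSO controls, averaged over 2 biological replicates.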

Compound | fold change of Cadaverine concentration
COc1c(N2C[C@@H]3CCCN[C@@H]3C2)c(F)cc2c(=O)c(C(=O)O)cn(C3CC3)c12 [Moxifloxacin] (20 µM) | 0.236 (active)
CCN(CC)CCNC(=O)c1ccc(N)cc1 [Procainamide hydrochloride] (20 µM) | 1.01 (inactive)
Clc1ccccc1CN1CCc2sccc2C1 [Ticlopidine hydrochloride] (20 µM) | 0.934 (inactive)
CCC(C)C(C(=O)OCC[N+](C)(CC)CC)c1ccccc1 (stereo not drawn) [Valethamate bromide] (20 µM) | 1.03 (inactive)
O=C(O)[C@H]1/C(=C/CO)O[C@@H]2CC(=O)N21 [Clavulanate potassium salt] (20 µM) | 1.05 (inactive)
CC(C)(C)CC(C)(C)c1ccc(OCCOCC[N+](C)(C)Cc2ccccc2)cc1 [Benzethonium chloride] (20 µM) | 1.02 (inactive)
CO/N=C(\C(=O)N[C@@H]1C(=O)N2C(C(=O)O)=C(C[N+]3(C)CCCC3)CS[C@H]12)c1csc(N)n1 [Cefepime hydrochloride] (20 µM) | 0.884 (inactive)

test system: Klebsiella aerogenes DSM 30053; test: as above; conditions: incubation time: 27 h, anaerobic, 37 °C
Method in brief: as §1

Compound | fold change of Cadaverine concentration
CN(CCOc1ccc(NS(C)(=O)=O)cc1)CCc1ccc(NS(C)(=O)=O)cc1 [Dofetilide] (20 µM) | 1 (inactive)
COc1cc2nc(N3CCN(C(=O)c4ccco4)CC3)nc(N)c2cc1OC [Prazosin hydrochloride] (20 µM) | 1 (inactive)
CCc1c2c(nc3ccc(OC(=O)N4CCC(N5CCCCC5)CC4)cc13)-c1cc3c(c(=O)n1C2)COC(=O)[C@]3(O)CC [Irinotecan hydrochloride trihydrate] (20 µM) | 0.988 (inactive)
O=C(O)CCNC(=O)c1ccccc1 [Betamipron] (20 µM) | 1 (inactive)
Cc1cc(C(C)(C)CC(C)(C)C)ccc1OCCOCC[N+](C)(C)Cc1ccccc1 [Methyl benzethonium chloride] (20 µM) | 0.985 (inactive)
CCN1CCN(C(=O)N[C@@H](C(=O)N[C@@H]2C(=O)N3C(C(=O)O)=C(CSc4nnnn4C)CS[C@H]23)c2ccc(O)cc2)C(=O)C1=O [Cefoperazone dihydrate] (20 µM) | 1.13 (inactive)
CN(C)CCCN1c2ccccc2CCc2ccccc21 [Imipramine hydrochloride] (20 µM) | 1.03 (inactive)
CCOC(=O)C1=C(C)NC(C)=C(C(=O)OC)C1c1cccc(Cl)c1Cl (stereo not drawn) [Felodipine] (20 µM) | 1.01 (inactive)
CCOC(=O)C1=C(COCCN)NC(C)=C(C(=O)OC)C1c1ccccc1Cl (stereo not drawn) [Amlodipine] (20 µM) | 0.988 (inactive)
O=C(O)c1cn(C2CC2)c2cc(N3CCNCC3)c(F)cc2c1=O [Ciprofloxacin hydrochloride monohydrate] (20 µM) | 0.938 (inactive)
Nc1ccn([C@@H]2CS[C@H](CO)O2)c(=O)n1 [Lamivudine] (20 µM) | 0.99 (inactive)
COc1ccc(CCN(C)CCCC(C#N)(c2ccc(OC)c(OC)c2)C(C)C)cc1OC (stereo not drawn) [Verapamil hydrochloride] (20 µM) | 0.972 (inactive)
CC[C@]12CCCN3CCc4c(n(c5ccccc45)[C@@](O)(C(=O)OC)C1)[C@@H]32 [Vincamine] (20 µM) | 0.99 (inactive)
Cc1noc(NS(=O)(=O)c2ccc(N)cc2)c1C [Sulfisoxazole] (20 µM) | 1.01 (inactive)
O=C1CN(/N=C/c2ccc([N+](=O)[O-])o2)C(=O)N1 [Nitrofurantoin] (20 µM) | 0.997 (inactive)
C=C[C@H]1CN2CC[C@H]1C[C@@H]2[C@@H](O)c1ccnc2ccc(OC)cc12 [Quinidine hydrochloride monohydrate] (20 µM) | 0.987 (inactive)
O=C1C(CC[S+]([O-])c2ccccc2)C(=O)N(c2ccccc2)N1c1ccccc1 (stereo not drawn) [Sulfinpyrazone] (20 µM) | 1.01 (inactive)
CCCCCCCCNC(C)C(O)c1ccc(SC(C)C)cc1 (stereo not drawn) [Suloctidil] (20 µM) | 0.996 (inactive)
CC(=O)Nc1ccc(O)cc1 [Acetaminophen] (20 µM) | 0.993 (inactive)
CC(C)(c1cc(Br)c(O)c(Br)c1)c1cc(Br)c(O)c(Br)c1 (20 µM) | 1.04 (inactive)
CCn1cc(C(=O)O)c(=O)c2cc(F)c(N3CCN(C)CC3)cc21 [Pefloxacin] (20 µM) | 0.972 (inactive)
